According to PubChem BioAssay (EPA / NIEHS):
Records with an inconclusive call do not appear. Activity calls are given as the source filed them. How the source made its calls: active means hit-call score of the fitted dose curve at least 0.9, where 1 is the maximum; inconclusive means response in the unintended direction; inactive means score below 0.9.

Each compound was assayed against Cellular tumor antigen p53 (Homo sapiens) (UniProt P04637) (assay: TOX21_p53_BLA_p2_ratio: Tox21 HCT-116 p53 Agonism Beta-lactamase Assay, Ratio, Phase 2 (AID 2283592)).
Chain of Cellular tumor antigen p53 (Homo sapiens) (P04637 whole entry, looked up, the tested form may be a part): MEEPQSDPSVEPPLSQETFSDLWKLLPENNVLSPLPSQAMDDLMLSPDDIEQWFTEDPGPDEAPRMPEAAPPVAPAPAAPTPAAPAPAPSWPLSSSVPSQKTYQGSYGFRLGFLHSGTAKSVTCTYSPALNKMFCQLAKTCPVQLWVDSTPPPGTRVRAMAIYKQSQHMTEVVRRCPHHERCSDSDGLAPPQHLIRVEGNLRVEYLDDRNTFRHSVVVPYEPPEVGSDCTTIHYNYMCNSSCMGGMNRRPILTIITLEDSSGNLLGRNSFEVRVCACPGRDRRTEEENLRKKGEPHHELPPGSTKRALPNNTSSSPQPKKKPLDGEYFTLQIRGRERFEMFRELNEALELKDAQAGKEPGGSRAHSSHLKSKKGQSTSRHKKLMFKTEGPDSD
Source text: TOX21_p53_BLA_p2 is a cell-based, single-readout assay that uses HCT116, a human intestinal cell line, […] in a 1536-well plate.TOX21_p53_BLA_p2_ratio is an assay readout measuring reporter gene via receptor activity and designed using inducible reporter (beta lactamase induction) detected with GAL4 b-lactamase reporter gene. The signal is derived from the ratio of cleaved (ch2) to uncleaved (ch1) reporter gene substrate used as the measure of target activity.Data from the assay component TOX21_p53_BLA_p2_ratio was analyzed into 1 assay endpoint. This assay endpoint, TOX21_p53_BLA_p2_ratio, was analyzed in the positive analysis fitting direction relative to DMSO as the negative control and baseline of activity. Using a type of inducible reporter, gain-of-signal activity can be used to understand changes in the reporter gene as they relate to the gene TP53. Furthermore, this assay endpoint can be referred to as a primary readout, because this assay has produced multiple assay endpoints and this ratio serves a reporter gene function to understand target activity. To generalize the intended target to other relatable targets, this assay endpoint is annotated to the DNA binding intended target family, where the subfamily is tumor suppressor.
Thawing Method: Place 14 mL of pre-warmed thaw medium into a 15 mL of conical tub. Remove the vial of cells to be thawed from liquid nitrogen and thaw rapidly by placing at 37C in a water bath with gentle agitation for 1-2 minutes. Decontaminate the vial by wiping with 70% ethanol before opening in a biological safety cabinet. Transfer the vial contents drop-wise into 14 mL of thaw medium in a sterile 15-mL conical tub. Centrifuge cells at 900 rpm for 4 minutes and resuspend in thaw medium. Transfer contents to the T75 tissue culture flask containing Thaw Medium and place flask in a humidified 37C/5% CO2 incubator. Switch to growth medium at first passage.Propagation Method: Aspirate medium, rinse once in DPBS, add 0.25% Trypsin/EDTA and swirl to coat the cell evenly. Add an equal volume of Growth Medium to inactivate Trypsin after 2-3 minutes incubation at 37C. Centrifuge cells at 900 rpm for 4 minutes and resuspend in growth medium. Cell should be passage or fed at least twice a week.Assay Protocol: Harvest cells from culture in growth medium and resuspend in assay medium. 2.2 Dispense 4000 cells/5 uL/well into 1536-well black/clear bottom plates using a Multidrop dispenser. After the cells were incubated at 37C for 5 hours, 23 nL of compounds dissolved in DMSO were transferred to the assay plate by a PinTool resulting in a 217-fold dilution. Incubate the plates for 16 hours at 37C, 5% CO2. Add 1 uL of 6X LiveBLAzer FRET B/G (CCF4-AM) Substrate Mixture to each well using a BioRAPTR dispenser and incubate the plates at room temperature for 2 hours. Measure fluorescence intensity at 460 and 530 nm emission and 405 nm excitation by an Envision detector. Data is expressed as the ratio of 460nm/530nm emissions. Add 4 uL of Cell-titer Glo to each well using BioRAPTR and incubate the plates at room temperature for 2 hours. Measure fluorescence intensity by a VewLux plate reader.
In the case of `Cc1cc(C)cc([N+](=O)[O-])c1`, the outcome is reported as “inactive”.
With `O=C1c2ccccc2C(=O)C1c1ccccc1` the outcome was “inactive”.
For `C[Se]CC[C@H](N)C(=O)O`, the outcome was “inactive”.
`Nc1nc2c(ncn2COCCO)c(=O)[nH]1` was tested, and the outcome was “inactive”.
With `CCCCc1ncc(/C=C(\Cc2cccs2)C(=O)O)n1Cc1ccc(C(=O)O)cc1` the outcome was “inactive”.
In the case of `FC(F)(F)C(Cl)(Cl)Cl`, the outcome is reported as “inactive”.
For `CNCC(=O)N[C@@H](CCCN=C(N)N)C(=O)N[C@H](C(=O)N[C@@H](Cc1ccc(O)cc1)C(=O)N[C@H](C(=O)N[C@@H](Cc1cnc[nH]1)C(=O)N1CCC[C@H]1C(=O)N[C@@H](C)C(=O)O)C(C)C)C(C)C`, the outcome was “inactive”.
In the case of `CC(=O)c1ccc2ccc3ccccc3c2c1`, the AC50 is reported as 85.8 µM (active).
`CC=C(Cl)Cl` was tested, and the outcome was “inactive”.
With `CCCCOC(=O)C(=O)Nc1cccc(-c2nn[nH]n2)c1` the outcome was “inactive”.
For `OCc1c2ccccc2cc2ccccc12`, the outcome was “inactive”.
`FC1(F)C(F)(F)C(F)(F)C2(F)C(F)(F)C(F)(F)C(F)(F)C(F)(F)C2(F)C1(F)F` (stereo not given) was tested, and the outcome was “inactive”.
With `NS(=O)(=O)c1cc2c(cc1Cl)NC(Cc1ccccc1)NS2(=O)=O` (stereo not given) the outcome was “inactive”.
`C[n+]1ccn(Cc2ccccc2)c1` was tested, and the outcome was “inactive”.
For `CCCCCCCCCCCCCCBr`, the outcome was “inactive”.
With `CC1OCCC1=O` (stereo not given) the outcome was “inactive”.
`c1cc2c3c(c1)ccc1cccc(c13)C2` was tested, and the outcome was “inactive”.
For `CCN(CC)CCOC(=O)C(c1ccccc1)C1CCCCC1` (stereo not given), the outcome was “inactive”.
In the case of `O=C1OC(OC(=O)c2cccnc2Nc2cccc(C(F)(F)F)c2)c2ccccc21` (stereo not given), the outcome is reported as “inactive”.
With `CCOc1ccccc1N` the outcome was “inactive”.
For `O=C(C(=O)c1ccc(Br)cc1)c1ccc(Br)cc1`, the outcome was “inactive”.
`Nc1cccc2c(=O)[nH][nH]c(=O)c12` was tested, and the outcome was “inactive”.
With `CO[C@]1(NC(=O)CSC(F)F)C(=O)N2C(C(=O)O)=C(CSc3nnnn3CCO)CO[C@H]21` the outcome was “inactive”.
In the case of `Nc1nc2c(ncn2COC(CO)CO)c(=O)[nH]1`, the outcome is reported as “inactive”.
`N[C@H](C(=O)O)[C@@H](O)c1ccc(O)c(O)c1` was tested, and the outcome was “inactive”.
For `COc1ccc(-c2cc(C(F)F)nn2-c2ccc(S(N)(=O)=O)cc2)cc1F`, the outcome was “inactive”.
In the case of `CCCOC(=O)c1ccc(N)cc1`, the outcome is reported as “inactive”.
With `CNC[C@@H]1CC[C@@H](N)[C@@H](O[C@H]2[C@H](O)[C@@H](O[C@H]3OC[C@](C)(O)[C@H](NC)[C@H]3O)[C@H](N)C[C@@H]2N)O1` the outcome was “inactive”.
With `CS(=O)(=O)CCNCc1ccc(-c2ccc3ncnc(Nc4ccc(OCc5cccc(F)c5)c(Cl)c4)c3c2)o1` the outcome was “inactive”.
With `COC(=O)C(C)O` (stereo not given) the outcome was “inactive”.
With `CN(C)c1ccc(SC#N)cc1` the outcome was “inactive”.
For `CC(C)(O)c1ccccc1`, the outcome was “inactive”.
In the case of `CC/C=C(\C(=O)N[C@@H]1C(=O)N2C(C(=O)OCOC(=O)C(C)(C)C)=C(COC(N)=O)CS[C@H]12)c1csc(N)n1`, the outcome is reported as “inactive”.
For `C[C@]12CC[C@@H]3c4ccc(OC(=O)c5ccccc5)cc4CC[C@H]3[C@@H]1CC[C@@H]2O`, the outcome was “inactive”.
`O=C1OC(=O)c2cccc3cccc1c23` was tested, and the outcome was “inactive”.
In the case of `COc1ccc(C(=O)NCc2ccc(OCCN(C)C)cc2)cc1OC`, the outcome is reported as “inactive”.
In the case of `CC(C)NC[C@@H](O)COc1cccc2ccccc12`, the outcome is reported as “inactive”.
With `c1ccc(SCCSc2ccccc2)cc1` the outcome was “inactive”.
`CN1CCN(C(c2ccccc2)c2ccccc2)CC1` was tested, and the outcome was “inactive”.
With `CCC=O` the outcome was “inactive”.
